{"source": "PubChem BioAssay (NCATS)", "note": "Inconclusive results are not listed. Unmarked numbers belong to inactive results. The source made the active and inactive calls. Calls follow the shape of the dose curve; as a rule, active = well fitted activation curve with a large enough effect; inconclusive = small, poorly fitted or top-dose-only effect; inactive = no such curve, though single readings can be large or run the other way. Potency is read from the fitted curve at half-maximal effect."}
{"biological_target": "Cellular tumor antigen p53 (Homo sapiens) (UniProt P04637)", "sequence (P04637 whole entry, looked up)": "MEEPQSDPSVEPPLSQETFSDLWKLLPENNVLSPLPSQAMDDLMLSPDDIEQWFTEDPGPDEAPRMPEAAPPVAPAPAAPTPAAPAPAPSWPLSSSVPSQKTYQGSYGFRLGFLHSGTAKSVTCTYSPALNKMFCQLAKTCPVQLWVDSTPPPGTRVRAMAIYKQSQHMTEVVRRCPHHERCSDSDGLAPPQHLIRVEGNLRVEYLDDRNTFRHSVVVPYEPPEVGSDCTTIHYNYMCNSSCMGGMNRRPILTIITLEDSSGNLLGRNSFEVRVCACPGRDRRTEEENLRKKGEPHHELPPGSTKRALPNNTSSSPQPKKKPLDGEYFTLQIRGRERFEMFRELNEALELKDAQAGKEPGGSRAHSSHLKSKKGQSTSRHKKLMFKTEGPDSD", "test": "Primary qHTS for small molecule compounds that upregulate eGFP-tagged delta133p53alpha (in N-terminal) cells. (AID 2060322); also: nearly all actives have a fitted effect of over 75% in size;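 as to activation: cells pre-induced with doxycycline then dosed without doxycycline; series mostly up to about 56 µM; 0% = DMSO vehicle and 100% = reference activator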", "conditions": "NCI-H358 eGFP-delta133p53alpha fluorescence, 24 h; activation: stronger effect = higher value", "how_it_was_run": "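NCI-H358 cells pre-induced 24 h with 10 ng/ml doxycycline for eGFP-delta133p53alpha, plated dox-free and exposed 24 h at 37C to titrated compounds. Fixed, Hoechst-stained; gated GFP peak intensity by laser scanning cytometry, normalized to DMSO (0%) and 57.5 uM 5-azacytidine (100%).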", "units": {"activation": "%"}}
{"smiles": "Nc1nc2c(nc(Sc3ccc(Cl)cc3)n2[C@@H]2O[C@@H]3COP(=O)(O)O[C@H]3[C@H]2O)c(=O)[nH]1", "activation": 1}
{"smiles": "COc1c(-c2ccc(O)cc2)cc(OC)c2c1oc1cc(O)c(OC3OC(CO)C(O)C3O)cc12", "note": "(stereo not drawn)", "activation": 1.79}
{"smiles": "CC1=C(CCC(C)CC(=O)O)[C@@]2(C)CCCC(C)(C)C2CC1=O", "note": "(stereo partly drawn)", "activation": -29.5}
{"smiles": "CC1=C2C(=O)C=C(CO)[C@@H]2[C@H]2OC(=O)[C@H](C)[C@@H]2[C@@H](O)C1", "activation": -3.57}
{"smiles": "CC1CCCC(O)CC(=O)c2c(O)cc(O)cc2CC(=O)O1", "note": "(stereo not drawn)", "activation": 4.58}
{"smiles": "CC(=O)O[C@@H]1C[C@H](O)[C@@]23CO[C@H](O)[C@]1(C)C2C[C@@H](O)[C@]1(C)C3C(=O)[C@H](OC(C)=O)[C@@]2(C)[C@H](c3ccoc3)C[C@H]3O[C@]321", "note": "(stereo partly drawn)", "activation": -1.79}
{"smiles": "CCC(=O)OCC(=O)[C@@]1(OC(=O)CC)[C@@H](C)C[C@H]2[C@@H]3CCC4=CC(=O)C=C[C@]4(C)[C@@]3(F)[C@@H](O)C[C@@]21C", "activation": -5}
{"smiles": "CCC(O)(C(=O)OCc1ccccc1NC(=O)CCC(=O)O)C(C)O", "note": "(stereo not drawn)", "activation": 4.58}
{"smiles": "CCC(=O)N[C@@H]1Cc2ccccc2[C@H](c2ccccc2)C1", "activation": -0.333}
{"smiles": "CC1(C)CC[C@]2(C(=O)O[C@@H]3O[C@H](CO)[C@@H](O)[C@H](O)[C@H]3O)CC[C@]3(C)C(=CCC4[C@@]5(C)CC[C@H](O[C@@H]6O[C@H](C(=O)O)[C@@H](O[C@@H]7O[C@H](CO)[C@@H](O)[C@H](O)[C@H]7O)[C@H](O)[C@H]6O[C@@H]6O[C@H](CO)[C@@H](O)[C@H](O)[C@H]6O)C(C)(C)C5CC[C@]43C)C2C1", "note": "(stereo partly drawn)", "activation": -29.8}
{"smiles": "C=C1C(O)CC2C(C(=O)O)=COC(O[C@@H]3O[C@H](COC(=O)c4ccc(O)cc4)[C@@H](O)[C@H](O)[C@H]3O)C12", "note": "(stereo partly drawn)", "activation": -6.11}
{"smiles": "C[C@H]1CCN2C[C@]34C[C@@]5(C(=O)Nc6c5ccc5c6OC=CC(C)(C)O5)C(C)(C)C3C[C@]12C(=O)N4C", "note": "(stereo partly drawn)", "activation": 5.34}
{"smiles": "CC(=O)O[C@H]1[C@@]2(O)C[C@H](C)[C@H](OC(=O)c3ccccc3)[C@@H]2[C@@H](OC(=O)CO)[C@]2(OC(C)=O)C[C@H]3C(=O)C(C)(C)C[C@@H]3[C@@]1(C)[C@H]2OC(C)=O", "activation": -6.25}
{"smiles": "CC(=O)O[C@@H]1C[C@@H](C)[C@](O)(CCC2=CC(=O)OC2)[C@@]2(C)CCCC(C)(C)C12", "note": "(stereo partly drawn)", "activation": -29.8}
{"smiles": "O=C(Nc1ccn[nH]1)c1c(F)cccc1F", "activation": 12.3}
{"smiles": "C[C@@H]1CC[C@]2(C(=O)O)CC[C@]3(C)C(=CCC4[C@@]5(C)C[C@@H](O)[C@@H](O)C(C)(C)C5CC[C@]43C)C2[C@]1(C)O", "note": "(stereo partly drawn)", "activation": -5.36}
{"smiles": "CC(O)C(=O)/C=C/C=C/C(=O)OC1C=C2COC(=O)C2(O)C2(C)CCCC(C)(C)C12", "note": "(stereo not drawn)", "activation": 10.7}
{"smiles": "C=C1C(=O)O[C@@H]2/C=C(\\C)CC/C=C(\\C)CC[C@@H]12", "Potency": "21.3 µM (active)"}
